# Imprint erasure = induces erasure of genomic imprints in mouse ES cells | mouse ES Peg3-LacZ reporter, beta-gal luminescence, 40 h | Potency, µM (top dose mostly 60.7 µM), inactives show at the top dose activity change, positive = activation, hits mostly activators | actives 0.02% (n = 110,000)
#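 Each well holds 300 Peg3LacZ-Neo (maternal) female ES cells incubated 40 h at 37C, 5% CO2. LacZ is measured by BetaGlo luminescence, with AC50 and maximum efficacy derived from dose-response curves.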
# p53ts 32C tox = cytotoxicity in p53ts cells at permissive temperature | H1299-p53A138V at 32C, ATP luminescence viability, 24 h | Potency, µM (top dose mostly 46.1 µM), for inactives: at the highest dose activity change, negative = cytotoxicity, actives largely listed as cytotoxic | actives 0.93% (n = 130,000);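 further: 0% = DMSO and -100% = full killing by reference compound; nearly all actives have a fitted effect of over 55% in size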
#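 Viability by ATPlite luminescence after 24 h compound treatment (up to 46 uM) at the permissive 32C. Cells are H1299 carrying p53 A138V. Scale runs from DMSO basal to 100 uM tamoxifen as full kill; AC50 from Hill fits.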
# p53ts 39C kill = cytotoxicity in p53ts cells at nonpermissive temperature; Potency, µM (titrated, usually from 46.1 µM), for the others: at the highest dose activity change, negative = cell killing, most hits filed as cytotoxic; H1299-p53A138V viability at 39C, ATP luminescence, 24 h; AID 902; actives 1.5% (n = 130,000); further: on the % scale 0 is the no-effect control and ±100 the full control effect; nearly all actives have a fitted effect of over 55% in size
# IkB sig inh = suppresses IkB signaling in ABC-DLBCL reporter cells; actives 0.04% (n = 110,000); Potency, µM (series often up to 57.1 µM), without a hit: top-dose IkBa stabilization activation; ABC-DLBCL IkBa-CBG/CBR dual luciferase ratio, 4 h; response scale: scaled: untreated 0%, proteasome inhibitor 100%; active means well fitted curve in the direction sought with a large enough effect in the signal ratio, not every such curve was filed as active; inconclusive means small, poorly fitted or top-dose-only effect, or a change in a side signal; the % refers to the signal ratio;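 further: the direction sought is a rising ratio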
#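 Luminescence ratio of IκBα-fused green versus native red beetle luciferase in OCI-Ly3 cells, 4 h post-doxycycline with compound; red signal alone, scaled from basal (0%) to zero light (-100%), flagged nonspecific or cytotoxic effects.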
# * = called active by the depositor; ? = inconclusive; · = not tested or not shown; ! = repeats disagree; [ ] = dose if it differs, or a comment. Hits are enriched below; roughly 1.6% of the tested compounds scored in any of these assays. Unless noted, the call rests on the fitted dose curve; in most records, active means well fitted curve in the direction sought with a large enough effect; inconclusive means small, poorly fitted or top-dose-only effect, or another doubt; inactive means no such curve, though single readings can be large; an effect the other way counts as inactive or inconclusive. Potency means the concentration at half of the fitted maximal effect.
SMILES,Imprint erasure,p53ts 32C tox,p53ts 39C kill,IkB sig inh
Cc1ccc2nc(-c3cccc(NC(=O)CSc4ccc(Cl)cc4)c3)oc2c1,-52.3%[10.9 µM],12.6µM*,14.1%,1.4%
c1cncc(-c2nc(NCc3cccs3)c3ccccc3n2)c1,-4.3%,-0.1%,-20.9%,-2.1%[11.4 µM]
COc1ccc(-c2cc([C@H](O)[C@@H]3CCCCN3)c3ccccc3n2)cc1,·,-2.1%[9.22 µM],-17.6%[9.22 µM],4.6%[11.4 µM]
Cn1c(=O)c2c(nc(/C=C\c3cccc(Cl)c3)n2C)n(C)c1=O,·,13.5%,13.9%,-5.3%
Cc1ccc(C(=O)Nc2nc3ccccc3c(=O)s2)cc1,·,12.6µM*,15.8µM*,?
CCOC(=O)c1cnc2ccc(C)cc2c1Nc1ccc(N(CC)CC)cc1,-12.9%[10.9 µM],-6.7%,12.6µM*,?
CN(C)c1ccc(-c2nc(NCc3cccnc3)c3ccccc3n2)cc1,-47.2%,5.01µM*,3.98µM*,-1.8%[11.4 µM]
CCC(=O)Nc1ccc2oc(-c3cccc(C)c3)nc2c1,-90.6%,12.6µM*,?,3.9%
Cc1cccc(OCC(=O)Nc2ccc3c(c2)OCCO3)c1,-6.6%,10µM*,?,0.4%
COc1cc(C2c3c(-c4ccccc4O)n[nH]c3C(=O)N2Cc2ccco2)ccc1OCC(C)C (configuration not stated),-7.3%[10.9 µM],?,20µM*,?
COc1ccc2nc(SCC(N)=O)[nH]c2c1,-15.6%,4.1%,8.3%,-1.2%
COc1ccccc1NC(=O)N1CCN(c2nnc(C)c3c(C)n(-c4ccc(Cl)cc4)nc23)CC1,-14.6%[10.9 µM],1.8%,-13.2%,-0.2%
Cc1ccc(-n2c(SCC(=O)Nc3cc(C)on3)nc3c(c2=O)SC(C)C3)cc1 (configuration not stated),-44.7%,10µM*,?,-5.3%
CC(=O)O[C@H]1C(=O)[C@]2(C)[C@H]([C@H](OC(=O)c3ccccc3)[C@@]3(O)C[C@H](OC(=O)[C@@H](O)[C@@H](NC(=O)c4ccccc4)c4ccccc4)C(C)=C1C3(C)C)[C@]1(OC(C)=O)CO[C@@H]1C[C@@H]2O,·,·,·,2.4%[11.4 µM]
O=C(O)c1cc(-c2ccc(C(F)(F)F)cc2)nc2n[nH]c(-c3ccccc3)c12,-8.2%[10.9 µM],?,10µM*,0.0%
O=C(O)c1ccncc1.O=C(O)c1ccncc1.[NH2-].[NH2-].[Pt],-8.7%[10.9 µM],1.8%[9.22 µM],4.5%[9.22 µM],0.7%[11.4 µM]
COc1ccccc1C(=O)Nc1ccc2c(c1)nc(CCNC(C)=O)n2C,-13.5%,12.6µM*,12.6µM*,3.1%
COc1cc(-c2nc3ccc(C)cn3c2Nc2ccc(Cl)cc2)ccc1O,4.7%[10.9 µM],-13.8%,15.8µM*,?
COCC(=O)/C=C1\Sc2ccccc2N1C,-29.1%,-13.7%,-1.5%,0.7%
O=C(NCCCN1CCN(c2cccc(Cl)c2)CC1)c1cnn(-c2ccc(F)cc2)c1-n1cccc1,-10.1%[10.9 µM],?,2.51µM*,2.6%
CCn1c2ccccc2c2nnc(N3CCN(c4ccc(OC)cc4)CC3)nc21,-21.6%[10.9 µM],16.5%,32.1%,?
CCCCCSc1nc2sc3c(c2c(=O)n1-c1ccccc1)CCN(C(C)=O)C3,-8.1%[10.9 µM],?,12.6µM*,?
CN(C)CCCN=c1c2ccccc2n(C)c2[nH]c(=O)n(C)c(=O)c12,8.1%[10.9 µM],-1.0%[9.22 µM],-7.2%[9.22 µM],12.2%[11.4 µM]
Cc1cccc(NC(=O)C2CCCN(c3nc4ccccc4s3)C2)c1C (configuration not stated),-5.5%[10.9 µM],12.2%,-15.9%,?
O=C(NCc1ccccc1Cl)c1cccc(C(F)(F)F)c1,·,-25.3%,15.8µM*,·
SMILES,Imprint erasure,p53ts 32C tox,p53ts 39C kill,IkB sig inh
COc1cc(/C=C/C(=O)N2CCC=CC2=O)cc(OC)c1OC,-35.1%,3.16µM*,?,·
Cc1ccc(Nc2nc3c(c(=O)[nH]2)CCCC3)cc1,·,-7.6%,-2.4%,·
COc1ccccc1NC(=O)CSc1nnc(NC(=O)NC2CCCCC2)s1,-6.2%[10.9 µM],?,7.94µM*,?
Cc1ccc(-n2ncc3c(NC4CCCC4)ncnc32)cc1,-20.5%[10.9 µM],12.6µM*,?,5.7%
CSCc1nnc(NC(=O)c2ccc(S(=O)(=O)N(CC(C)C)CC(C)C)cc2)o1,-24.4%,-3.6%,12.6µM*,-0.4%
CCCNC(=O)C1CCN(Cc2cc3ccccc3n2Cc2ccccc2)CC1,-11.2%[10.9 µM],2.9%,-11.0%,?
c1ccc(Nc2ccccc2Nc2ccccn2)nc1,0.4%,2.0%,5.4%,0.5%
CN(C)CCCN1c2ccccc2CCc2ccc(Cl)cc21,-10.6%,-12.1%,20µM*!,?
Cc1cc(N)c2cc(OCCOc3ccc4nc(C)cc(N)c4c3)ccc2n1,-16.4%[10.9 µM],-3.4%[9.22 µM],7.6%[9.22 µM],·
O=C(Nc1ccc(Cl)cc1)N1CCC(c2ccccc2)C1 (configuration not stated),-18.0%[10.9 µM],?,12.6µM*,?
Cn1c(C(=O)Nc2ccc3c(c2)OCO3)cc2sccc21,-51.7%,?,15.8µM*,2.9%
COc1ccc(Nc2c3c(nc4ccc(NC(=O)c5cc(Cl)ccc5OC)cc24)CCCC3)cc1OC,-36.7%[10.9 µM],5.62µM*,5.01µM*,?
COc1ccccc1-c1cc(C(=O)N2CCc3ccccc3C2)no1,-28.2%,-27.5%,-16.5%,?
C[C@]12CC[C@H](O)CC1=CC[C@H]1[C@@H]2CC[C@@]2(C)C(N(CCO)CCO)CC[C@@H]12 (some centres not stated),3.0%[10.9 µM],·,·,·
COc1cc(C(=O)Nc2cc(-c3nc4cc(C)ccc4o3)ccc2C)cc(OC)c1OC,-14.7%,12.6µM*,?,?
Cc1cccc(CCNC(=O)c2ccc3c(c2)nc2n3CCOC2)c1,-3.0%[10.9 µM],?,12.6µM*,-1.2%
COc1ccc(NC(=O)c2c(NCc3ccc(C)o3)sc3c2CCC(C)C3)c(OC)c1 (configuration not stated),-24.0%[10.9 µM],?,20µM*,?
NS(=O)(=O)c1ccc(N=Nc2nc3[nH]cnc(=S)c3[nH]2)cc1,5.1%[10.9 µM],-28.6%[9.22 µM],-21.7%[9.22 µM],6.4%[11.4 µM]
CCCCCOc1ccc(C(=O)N(Cc2ccccc2)C2CCS(=O)(=O)C2)cc1 (configuration not stated),-10.4%[10.9 µM],2.1%,-15.3%,?
CN=c1scc(-c2cccs2)n1/N=C/c1ccc(O)c(O)c1O,·,·,6.31µM*,·
COc1ccc(-c2nc3ccccc3n2Cc2ccc(C(C)C)cc2)cc1,-15.9%[10.9 µM],27.8%,17.8µM*,?
CC(C)(C)c1ccc(-c2noc(CCC(N)=O)n2)cc1,-11.1%,?,?,14.0%
CN(C)c1ccc(-c2nc(Nc3ccncc3)c3ccccc3n2)cc1,·,10µM*,7.94µM*,-6.7%[11.4 µM]
CCCCC(CC)COC(=O)COc1ccc(Cl)cc1Cl (configuration not stated),1.0%,·,·,0.4%
CCCCCCCCCCCCCCCCCCNC(=O)OC[C@@H](COP(=O)([O-])OCC[n+]1ccsc1)OC,·,-7.2%,7.8%,-4.2%
CC1=C(c2ccc(C(C)C)cc2)S(=O)(=O)N=C1N1CCC(C(=O)Nc2ccc(C)cc2)CC1,-22.1%[10.9 µM],?,12.6µM*,1.6%
c1ccc(-c2cccc(N3CCC4(CCNCC4)CC3)c2)cc1,·,-7.2%,15.8µM*,-3.7%[11.4 µM]
Clc1ccccc1C(Nc1cnccn1)Nc1cnccn1,-10.6%[10.9 µM],1.2%[9.22 µM],2.8%[9.22 µM],3.0%[11.4 µM]
Oc1ccc(NCc2ccc(OCc3ccccc3Cl)cc2)cc1,-65.0%[10.9 µM],?,10µM*,?
Cc1c(Cl)cccc1Nc1nn2c(=O)c3ccc(C(=O)NCCc4ccccc4)cc3nc2s1,-33.2%[10.9 µM],?,?,?

# Screening data (PubChem BioAssay)
